These results are taken from PubChem BioAssay.

Test [1] is described as follows: optical density shifts of acrAB sulA E. coli – strain DRC41, OD650, 48 h, E. coli filamentation inducer project, primary screen (AID 1152).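 Note: E. coli MC1000 strain DRC41 lacking acrAB efflux pump and sulA.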 The following applies: higher = more signal, called active from +8 up or from −8 down.
Test [2] can be described thus: probe aLefty1 binding on compound microarray – biochemical, small-molecule microarray, 635/667 nm fluorescence, primary screen (AID 1153).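 Note: score merges spot fluorescence with signal-to-noise ratio from the scanned slide images.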 The conditions noted are these: higher = more signal.
Test [3] in a line: plasmodial surface anion channel blockers, osmotic lysis – cell-based, P. falciparum Indochina, OD700, 1 h, primary screen (AID 1154). The conditions noted are these: P. falciparum Indochina infected RBC osmotic lysis, higher = more signal, called active from +8 up or from −8 down.
The nature of test [4]: plasmodial surface anion channel blockers, osmotic lysis – cell-based, P. falciparum Indochina, OD700, 2 h, primary screen (AID 1155).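 Note: lysis reports solute entry through the parasite surface anion channel PSAC.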 The conditions noted are these: P. falciparum Indochina infected erythrocytes, higher = more signal, called active from +8 up or from −8 down.
Test [5] in a line: changes in parasitized red cell lysis, either direction – P. falciparum Indochina, OD700, 3 h, PSAC antagonist project, primary screen (AID 1156). The conditions noted are these: P. falciparum-infected erythrocytes, osmotic lysis, higher = more signal, called active from +8 up or from −8 down.
Test [6] can be described thus: plasmodial surface anion channel blockers, osmotic lysis – cell-based, P. falciparum Indochina, OD700, 18 h, primary screen (AID 1157). The following applies: P. falciparum Indochina infected erythrocytes, osmotic lysis OD700, 18 h; higher = more signal, called active from +8 up or from −8 down.
Test [7] is described as follows: S6 kinase pathway phospho-S6 level changes – cell-based, A549, cytoblot, luminescence, serum-stimulated, primary screen (AID 1158).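 Note: serum-stimulated A549 lung adenocarcinoma cells; signal is phosphorylated S6 detected by cytoblot immunostaining with HRP secondary.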 The conditions noted are these: 5 h, higher = more signal.
In test [8] the target is NADPH oxidase 2 (Homo sapiens) (UniProt P04839). The experiment in a line: compounds shifting NOX2 Amplex Red fluorescence – cell-based, HEK293-NOX2, PMA-stimulated, NOX inhibitor project, primary screen (AID 1159). Note: test concentration not given here. The following applies: 45 min, higher = more signal, called active from +8 up or from −8 down.
The target of test [9] is NADPH oxidase 4 (Homo sapiens) (UniProt Q9NPH5). The experiment in a line: compounds shifting NOX4 Amplex Red fluorescence – cell-based, HEK293-NOX4, tetracycline-induced, NOX inhibitor project, primary screen (AID 1160). The conditions noted are these: HEK293-NOX4, Amplex Red H2O2 fluorescence, 45 min; higher = more signal, called active from +8 up or from −8 down.
Test [10] deals with NADPH oxidase 5 (Homo sapiens) (UniProt Q96PH1). Put plainly: compounds shifting NOX5 Amplex Red fluorescence – cell-based, HEK293-NOX5, NOX inhibitor project, primary screen (AID 1161). The following applies: HEK293-NOX5, ionomycin, 45 min, higher = more signal.
Test [11] can be described thus: compound effects on lung adenocarcinoma cell viability – A549, calcein-AM fluorescence, 48 h, basal, profiling panel (AID 1162). Note: test concentration not given here. The following applies: higher = more signal.
Test [12] is described as follows: compound effects on differentiated 3T3-L1 adipocyte viability – cell-based, 3T3-L1 adipocytes, calcein-AM fluorescence, 48 h, basal, profiling panel (AID 1163). Note: test concentration not given here. The following applies: 3T3-L1 adipocytes viability, higher = more signal.
A short description of test [13]: compound effects on hepatocellular carcinoma cell viability – HepG2, calcein-AM fluorescence, 48 h, basal, profiling panel (AID 1164). Note: test concentration not given here. The following applies: higher = more signal.
Test [14] in a line: compound effects on multiple myeloma cell viability – MM1S, calcein-AM fluorescence, 48 h, basal, profiling panel (AID 1165).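 Note: viability of MM1S multiple myeloma cells under basal unstimulated conditions; test concentration not given here.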 The following applies: higher = more signal.
Test [15] can be described thus: calcein-AM signal in unstimulated myeloma cells – cell-based, calcein-AM fluorescence, 48 h, PK04 Diversity Set, profiling panel (AID 1166).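 Note: cells grown under basal conditions without added stimulus; test concentration not given here.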 The conditions noted are these: RPMI8226 myeloma viability, higher = more signal.
A short description of test [16]: JC-1 mitochondrial signal, unstimulated HepG2 cells – cell-based, JC-1 fluorescence, 24 h, 100 nL compound, profiling panel (AID 1167). Note: test concentration not given here. The following applies: HepG2 mitochondrial potential, higher = more signal.
Test [17] can be described thus: JC-1 mitochondrial signal, unstimulated adipocytes – cell-based, JC-1 fluorescence, 3T3-L1 adipocytes, 24 h, 100 nL compound, profiling panel (AID 1168). Note: test concentration not given here. The following applies: JC-1 mitochondrial fluorescence, higher = more signal, called active from +8 up or from −8 down.
A short description of test [18]: JC-1 mitochondrial signal, unstimulated myeloma cells – cell-based, JC-1 fluorescence, RPMI8226, 24 h, 100 nL compound, profiling panel (AID 1169). Note: test concentration not given here. The conditions noted are these: JC-1 mitochondrial potential fluorescence, higher = more signal.
Test [19] is described as follows: JC-1 mitochondrial signal, unstimulated MM1S myeloma – cell-based, JC-1 fluorescence, 24 h, 100 nL compound, profiling panel (AID 1170). Note: test concentration not given here. The following applies: MM1S mitochondrial potential, higher = more signal.
Test [20] is described as follows: resazurin metabolic signal in A549 cells – cell-based, resazurin fluorescence, 24 h, PK04 Diversity Set, profiling panel (AID 1171). Note: test concentration not given here. The following applies: A549 viability, higher = more signal, called active from +8 up or from −8 down.

Molecules are shown by their SMILES. Active and inactive are the calls of the source.

NADPH oxidase 4 (Homo sapiens), sequence (Q9NPH5 whole entry, looked up): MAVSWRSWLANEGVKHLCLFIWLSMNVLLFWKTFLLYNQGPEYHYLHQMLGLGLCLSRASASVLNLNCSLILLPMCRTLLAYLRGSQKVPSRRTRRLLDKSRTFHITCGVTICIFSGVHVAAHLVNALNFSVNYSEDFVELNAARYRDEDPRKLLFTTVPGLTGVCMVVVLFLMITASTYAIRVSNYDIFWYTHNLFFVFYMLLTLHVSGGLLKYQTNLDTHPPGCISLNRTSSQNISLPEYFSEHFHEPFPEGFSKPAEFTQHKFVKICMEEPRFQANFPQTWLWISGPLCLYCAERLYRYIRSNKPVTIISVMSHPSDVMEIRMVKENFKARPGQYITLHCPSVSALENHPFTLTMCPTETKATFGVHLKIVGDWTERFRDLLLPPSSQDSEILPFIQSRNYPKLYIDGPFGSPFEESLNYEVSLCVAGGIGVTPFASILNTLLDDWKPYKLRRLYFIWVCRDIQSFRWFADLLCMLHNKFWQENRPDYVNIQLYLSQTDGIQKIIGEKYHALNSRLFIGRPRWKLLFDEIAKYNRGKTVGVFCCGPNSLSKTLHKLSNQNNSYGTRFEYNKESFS
NADPH oxidase 2 (Homo sapiens), sequence (P04839 whole entry, looked up): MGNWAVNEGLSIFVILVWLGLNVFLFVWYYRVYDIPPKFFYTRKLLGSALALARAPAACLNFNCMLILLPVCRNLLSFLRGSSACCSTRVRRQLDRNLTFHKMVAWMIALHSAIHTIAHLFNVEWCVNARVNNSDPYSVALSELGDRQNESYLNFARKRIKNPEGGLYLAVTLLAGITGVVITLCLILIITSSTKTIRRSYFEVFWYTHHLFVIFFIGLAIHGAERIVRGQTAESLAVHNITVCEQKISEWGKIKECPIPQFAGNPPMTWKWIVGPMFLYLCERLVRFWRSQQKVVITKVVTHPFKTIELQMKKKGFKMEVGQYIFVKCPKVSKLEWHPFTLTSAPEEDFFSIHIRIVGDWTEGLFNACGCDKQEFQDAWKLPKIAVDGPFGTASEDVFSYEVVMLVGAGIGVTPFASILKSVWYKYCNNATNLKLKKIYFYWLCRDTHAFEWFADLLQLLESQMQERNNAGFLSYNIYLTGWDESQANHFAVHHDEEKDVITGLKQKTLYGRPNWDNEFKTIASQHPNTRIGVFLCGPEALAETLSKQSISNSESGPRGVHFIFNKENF
NADPH oxidase 5 (Homo sapiens), sequence (Q96PH1 whole entry, looked up): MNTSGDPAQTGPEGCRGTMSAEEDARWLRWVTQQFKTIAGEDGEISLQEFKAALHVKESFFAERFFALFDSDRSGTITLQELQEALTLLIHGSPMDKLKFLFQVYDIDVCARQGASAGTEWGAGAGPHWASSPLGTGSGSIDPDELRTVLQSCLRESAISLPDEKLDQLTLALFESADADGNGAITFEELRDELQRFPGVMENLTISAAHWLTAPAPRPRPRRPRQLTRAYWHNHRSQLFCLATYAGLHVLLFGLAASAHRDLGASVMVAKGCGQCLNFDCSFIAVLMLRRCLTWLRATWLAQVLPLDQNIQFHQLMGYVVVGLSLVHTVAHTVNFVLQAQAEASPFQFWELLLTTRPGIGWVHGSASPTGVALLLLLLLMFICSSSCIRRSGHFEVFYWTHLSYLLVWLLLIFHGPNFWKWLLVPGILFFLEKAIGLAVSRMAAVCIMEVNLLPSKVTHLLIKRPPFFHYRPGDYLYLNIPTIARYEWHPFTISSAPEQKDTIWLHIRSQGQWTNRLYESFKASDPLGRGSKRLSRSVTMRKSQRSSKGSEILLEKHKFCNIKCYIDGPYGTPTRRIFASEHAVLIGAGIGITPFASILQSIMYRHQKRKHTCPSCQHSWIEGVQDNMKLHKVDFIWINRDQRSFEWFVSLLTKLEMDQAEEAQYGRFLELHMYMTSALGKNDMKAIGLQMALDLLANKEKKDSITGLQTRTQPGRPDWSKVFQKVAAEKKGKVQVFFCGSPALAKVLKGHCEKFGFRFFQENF

Regarding `O=C1C2C=CC(C(O)c3ccc(F)cc3)N(Nc3ccc([N+](=O)[O-])cc3)C2C(=O)N1c1ccccc1` (stereo not given), the z-score was -1.01 (inactive) in test [1]; 19.7 (active) in test [3]; 3.8 (inactive) in [4]; 0.721 (inactive) in test [5]; 1.22 (inactive) in [6]; -0.454 in test [7]. Moreover, the z-score in [8] was -0.95 (inactive); in [9], -2.96 (inactive); in test [10], -1.91; in [11], -0.755; in test [12] it was -0.376; in [13] it was 0.679. For the same molecule, the z-score is -0.06 in [14]; -0.313 in test [15]; -0.382 in test [16]; -0.287 (inactive) in test [17]; -0.403 in [18]; -0.977 in [19]. For the same molecule, the z-score in test [20] was 0.68 (inactive). In test [2], this molecule displayed a composite z-score of 0.129.
`COc1ccc([Si](C)(C)[C@@H]2[C@@H](CC(=O)N3Cc4ccccc4C[C@H]3CO)O[C@]3(C(=O)N(Cc4cccc(N5CCC5=O)c4)c4ccccc43)[C@H]2C)cc1`: the z-score is -0.879 (inactive) in test [1]; 2.84 (inactive) in test [3]; 1.09 (inactive) in test [4]; -0.2 (inactive) in [5]; 0.917 (inactive) in test [6]; 0.275 in test [7]. The z-score in test [8] was -0.355 (inactive); in [9] it was 0.912 (inactive); in test [10] it was 2.11; in test [11], -0.598; in test [12], 0.832; in test [13], -0.16. Also, the z-score in test [14] was -2.1; in test [15], -2.55; in test [16], -0.372; in [17] it was 1.33 (inactive); in test [18], -0.755; in [19], -1.16. In addition, the z-score in [20] was -1.38 (inactive). The molecule also had a composite z-score in test [2] of 0.199.
Regarding `Cc1c(NC(=O)/C(C#N)=C/c2cccc([N+](=O)[O-])c2)c(=O)n(-c2ccccc2)n1C`, the z-score in [1] is 0.969 (inactive); in test [3], 0.468 (inactive); in test [4], -0.376 (inactive); in test [5], -0.451 (inactive); in test [6], -0.481 (inactive); in test [7] it was 2.39. For the same molecule, the z-score in test [8] was -1.36 (inactive); in [9] it was -0.497 (inactive); in test [10], 0.864; in test [11], 4.01; in test [12] it was 1.31; in test [13], 0.461. Besides, the z-score in test [14] is 0.943; in test [15] it was 2.4; in test [16], 0.69; in test [17], -1.08 (inactive); in test [18] it was -0.122; in test [19], -0.054. Besides, the z-score in [20] was -0.133 (inactive). Besides, the composite z-score in test [2] is -0.173.
As to `CCOC(=O)C[C@H]1[C@H](OC(=O)c2ccc(-c3ccccc3)cc2)[C@@H](NC(=O)c2ccccc2)c2cc(OCCCO)ccc2N1C(=O)c1ccc2ccccc2n1`, the z-score in [1] is -0.734 (inactive); in [3] it was 2.19 (inactive); in test [4], -0.0981 (inactive); in [5], -0.735 (inactive); in [6], -0.11 (inactive); in [7], -0.488. Moreover, the z-score was 0.0548 (inactive) in test [8]; 1.41 (inactive) in [9]; 1.81 in [10]; -0.208 in test [11]; -0.0559 in test [12]; 0.261 in test [13]. The z-score was -0.936 in [14]; -0.617 in test [15]; 0.0102 in [16]; -0.811 (inactive) in test [17]; 0.939 in test [18]; -0.386 in test [19]. Also, the z-score in [20] was -0.264 (inactive). Besides, the composite z-score in [2] turned out to be 0.119.
